Source: PubChem BioAssay
12-LOX inh: inhibitors of human 12S-lipoxygenase ALOX12; Potency, µM (series often up to 108 µM), inactives show top-dose activity change, negative = inhibition, most hits filed as inhibitors; 1.1% of 580,000 active; P18054; purified 12hLO, xylenol orange hydroperoxide absorbance; note: potency is the fitted concentration of half-maximal effect
Target sequence (P18054 whole entry, looked up): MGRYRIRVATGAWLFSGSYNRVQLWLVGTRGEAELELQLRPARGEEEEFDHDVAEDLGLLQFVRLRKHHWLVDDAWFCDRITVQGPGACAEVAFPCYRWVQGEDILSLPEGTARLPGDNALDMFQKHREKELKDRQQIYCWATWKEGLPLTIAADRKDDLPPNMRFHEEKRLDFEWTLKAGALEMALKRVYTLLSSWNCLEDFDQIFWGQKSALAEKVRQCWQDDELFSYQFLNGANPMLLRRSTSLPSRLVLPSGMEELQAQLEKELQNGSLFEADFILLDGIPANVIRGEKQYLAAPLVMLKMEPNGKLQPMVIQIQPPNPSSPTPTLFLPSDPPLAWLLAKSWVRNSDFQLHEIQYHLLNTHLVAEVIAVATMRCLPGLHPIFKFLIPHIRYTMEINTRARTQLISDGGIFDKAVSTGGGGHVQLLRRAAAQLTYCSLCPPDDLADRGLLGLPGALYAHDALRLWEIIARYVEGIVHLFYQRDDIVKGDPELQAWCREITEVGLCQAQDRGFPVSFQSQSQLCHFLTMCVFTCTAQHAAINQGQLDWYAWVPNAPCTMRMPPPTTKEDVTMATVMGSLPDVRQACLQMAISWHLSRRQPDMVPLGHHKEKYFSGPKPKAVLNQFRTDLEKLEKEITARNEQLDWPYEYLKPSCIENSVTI
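Hydroperoxide product was detected by ferrous iron/xylenol orange as the 573 to 405 nm absorbance ratio. Arachidonic acid at 40 uM (final) was turned over for 30 min at room temperature by 150 nM human 12hLO, pH 7.0 Hepes buffer, after 15 min compound preincubation.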
HT1080NT lethal: kills 2HG-producing HT-1080-NT fibrosarcoma cells; HT-1080-NT fibrosarcoma viability, CellTiter-Glo ATP luminescence, 48 h; Potency, µM (series often up to 46.1 µM), for the others: at the top dose activity, negative = less viability, most hits filed as cytotoxic; 1.6% of 360,000 active; AID 686970;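 note: NT is the 2HG producing partner of a matched IDH1 knockdown line; potency is the fitted concentration of half-maximal effect; 0% = DMSO-treated cells and -100% = media-only wells without cells; nearly all actives have a fitted effect of over 55% in size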
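Viability by CellTiter-Glo luminescence after 48 h compound exposure at 37C of HT-1080-NT cells (750/well, RPMI, 5% FBS). % activity scaled between DMSO wells and medium-only wells, then curve-fitted and categorized by curve class.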
IL-1B inflam inh: inhibitors of inflammasome signaling (IL-1 beta secretion); THP-1 LPS/ATP IL-1B secretion, AlphaLISA, 16 h; active compounds read low; activity change, % at 57.5 µM; 4.7% of 360,000 active; in the data active = activity change below about -50%; inconclusive = mostly about -30% to -49%
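THP-1 cells pretreated 1 hr with compounds (up to 57.5 uM final), then stimulated with LPS (250 ng/mL final) plus ATP (1.25 mM final); secreted IL-1B measured by AlphaLISA after 16 hr, decreased signal indicating inhibition.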
HT1080 IDH1KD tx: HT-1080 IDH1 knockdown cell toxicity (counter line) | HT-1080 IDH1 knockdown viability, ATP luminescence, 48 h | Potency, µM (titrated, usually from 46.1 µM), for inactives: top-dose activity, negative = toxicity, hits mostly cytotoxic | 2% of 360,000 active;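 note: potency is the fitted concentration of half-maximal effect; 0% = DMSO wells and -100% = cell-free medium wells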
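Knockdown cells (IDH1KD HT-1080) received compounds 2 h after plating at 750 cells/well and were kept 48 h at 37 °C in 5% FBS RPMI. A CellTiter-Glo luminescence read gave % activity for curve fitting.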
DT40 TDP1 no CPT: qHTS for Inhibitors of human tyrosyl-DNA phosphodiesterase 1 (TDP1): qHTS in cells in absence of CPT. DT40 Tdp1-/- hTDP1 cells, no CPT, ATP luminescence, 48 h. 15% of 420,000 active. Potency, µM (series often up to 46.2 µM), inactives show at the highest dose activity change, negative = growth inhibition, usual class: inhibitors; note: potency is the fitted concentration of half-maximal effect; nearly all actives have a fitted effect of over 55% in size
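Camptothecin absent (DMSO only). Human TDP1-complemented DT40 knockout cells, 400 cells/well, 37 °C for minimum 48 hr; ATP measured via CellTiter-Glo, 30 min dark incubation, luminescence.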
DT40 TDP1 CPT: growth inhibition of DT40 Tdp1-/-;hTDP1 cells with camptothecin (screen for TDP1 inhibitors) | chicken DT40 Tdp1-/-;hTDP1 cells + 20 nM CPT, ATP luminescence, 48 h | Potency, µM (titrated, usually from 46.2 µM), for inactives: at the highest dose activity change, negative = growth inhibition, hits mostly inhibitors | 12% of 420,000 active | AID 686979; note: potency is the fitted concentration of half-maximal effect; nearly all actives have a fitted effect of over 55% in size
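Chicken DT40 Tdp1-/- cells complemented with human TDP1, 400 cells/well, exposed to compounds plus 20 nM camptothecin for at least 48 h at 37 C; viability read as ATP content by CellTiter-Glo luminescence.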
Active calls of the source: *; ? = inconclusive; . = no result given; [ ] = dose if it differs, or a comment. The full list was thinned out, with hits kept by preference. Unless noted, calls come from the whole dose curve; as a rule, active = well fitted curve in the direction sought with a large enough effect; inconclusive = small, poorly fitted or top-dose-only effect, or another doubt; inactive = no such curve, though single readings can be large; an effect the other way counts as inactive or inconclusive. Unless noted, % is set by controls: 0 for no effect and ±100 for the full control effect.

SMILES | 12-LOX inh | HT1080NT lethal | IL-1B inflam inh | HT1080 IDH1KD tx | DT40 TDP1 no CPT | DT40 TDP1 CPT
COCCN(CC1CCCN(C2Cc3ccccc3C2)C1)C(=O)CCC(N)=O (stereo not drawn) | -9.9% | -9.9% | -51.6* | -14.6% | ? | 6.3%
Cc1ccc(Oc2nc(-c3cccnc3)nc3ccccc23)cc1 | 43.2% | . | . | . | . | .
CC1(C)CC(=O)C2=C(C1)NC(Nc1nc3ccccc3o1)=NC2c1ccccc1Cl (stereo not drawn) | 32.8% | . | . | . | 7.08µM* | 5.62µM*
Cc1ccc(S(=O)(=O)N2CCN(C(=O)c3cc4ccccc4oc3=O)CC2)cc1 | -25.3% | . | . | . | . | .
O=C(Oc1cccc2cccnc12)c1ccc2ccccc2c1 | 3.9% | . | . | . | . | .
O=C(CCC1CCCCC1)Nc1ccc(I)cc1 | 7.1% | . | . | . | . | .
Cc1ccc2nc(-c3cccc(S(=O)(=O)N4CCCC4)c3)cn2c1 | 19.3% | -0.1% | 5.3 | -2.6% | -2.6% | -4.6%
C=CCNC(=S)N1CCN(c2cc3c(cc2F)c(=O)c(C(=O)O)cn3CC)CC1 | 6.4% | 14.5% | ? | 0.6% | ? | ?
CC1CCC(NC(=O)c2ccc(Cl)nc2)CC1 (stereo not drawn) | 29.5% | . | . | . | . | .
CCCS(=O)(=O)NCCc1ncc(C)n1CCOC | 21.8% | . | . | . | . | .
CCC1CN(C(=O)Nc2cc(C)ccc2OC)c2cc(Cl)ccc2O1 (stereo not drawn) | -24.5% | . | . | . | -52.8% | ?
Cn1c(=O)c2c(nc(NCC3CCCC(CN)C3)n2Cc2ccc(Cl)cc2Cl)n(C)c1=O (stereo not drawn) | -10.3% | ? | 12.9 | -29.3% | 5.8µM* | 4.61µM*
Cc1ccc(-c2nc3c4ccccc4n(Cc4cccc(Cl)c4)c(=O)n3n2)cc1 | -10.1% | . | . | . | ? | -11.0%
CC(C)N(C(=O)CSc1ccc(S(=O)(=O)N2CCCCC2)cn1)C(C)C | 0.1% | 4.6%[9.24 µM] | -5.4 | -1.3% | -26.9% | 16.4µM*
Cc1ccc(-n2c(O)c(C=Nc3ccc4c(c3)OCO4)c3ccccc3c2=O)cc1C | 13.2% | 11.6% | 25.0 | -13.6% | ? | 7.31µM*
Cc1onc(-c2ccccc2)c1C(=O)N1CCN(c2ncccc2C(F)(F)F)CC1 | -1.9% | 12.3% | -8.3 | 12.1% | ? | 23.1µM*
COc1ccccc1-c1nccc(NCc2cccs2)n1 | 12.6µM* | . | . | . | ? | 20.6µM*
C#CCOCCOCCOCCNc1nc(N2CCN(C(=O)CCCCCCCCCCNC(=O)Cn3cc(C[C@@H](C)O)nn3)CC2)nc(N2CCN(C(=O)CCCCCCCCCCNC(=O)[C@H](CCCN=C(N)N)n3cc(C[C@@H](C)CC)nn3)CC2)n1 | . | ? | -96.9* | ? | 16.4µM* | ?
O=C(COC(=O)c1ccc(NC(=O)c2cccs2)cc1)c1ccccc1 | -22.1% | . | . | . | . | .
Fc1ccc(Nc2ccnc(-c3ccc4c(c3)OCO4)n2)cc1 | 17.8µM* | . | . | . | -18.6% | ?
NC(N)=NC(N)=Nc1ccc(Cl)c(Cl)c1 | 7.7% | . | . | . | . | .
CCN(CC)C(=O)Oc1ccc(Br)c2ccccc12 | -17.2% | -4.6% | 0.0 | -14.8% | ? | ?
Cc1cc(Br)c(NC(=O)c2c(-c3c(Cl)cccc3Cl)noc2C)c(Br)c1 | 2.7% | 8.0% | 30.3 | -6.5% | ? | 20.6µM*
Cc1cccc(C(=O)N2CCC(n3cnnc3C3CC3)CC2)c1 | 14.0% | . | . | . | . | .
COc1ccc2cc(-c3cc(C(=O)OCC(=O)NC4CCS(=O)(=O)C4)c4ccccc4n3)ccc2c1 (stereo not drawn) | -25.2% | ? | -19.4 | 10.3µM* | ? | ?
SMILES | 12-LOX inh | HT1080NT lethal | IL-1B inflam inh | HT1080 IDH1KD tx | DT40 TDP1 no CPT | DT40 TDP1 CPT
O=C(NCC1CCCO1)C(c1ccco1)N(Cc1ccc(F)cc1)C(=O)CN1C(=O)c2ccccc2S1(=O)=O (stereo not drawn) | -60.8% | 4.5% | 7.8 | 10.7% | -25.6% | -8.6%
COc1ccc(NC(=O)COc2ccc(C)nc2[N+](=O)[O-])cc1S(N)(=O)=O | 0.2% | -3.6% | -15.4 | 0.8% | ? | 9.2µM*
O=C(Nc1nc2cc3c(cc2s1)OCCCO3)c1cc(Br)ccc1Cl | -1.6% | . | . | . | . | .
O=C(CC[C@H]1NC(=O)c2ccccc2NC1=O)NCCc1ccccn1 | 109.3% | . | . | . | . | .
Cn1cc(-c2coc3c(C(=O)NCc4ccco4)cccc23)cn1 | . | ? | -12.9 | -1.2% | ? | ?
CC(C)NC(=S)NN=C1CCCCCC1 | -21.5% | . | . | . | . | .
CCc1ccc(OC(=O)c2ccccc2I)cc1 | -8.0% | . | . | . | . | .
CC1(C)CC(=O)C2=C(C1)NC(=O)CC2c1ccc(C(C)(C)C)cc1 (stereo not drawn) | -39.3% | . | . | . | . | .
O=C(NCCc1ccccc1)C1CCN(Cc2cc3ccccc3n2Cc2cccc(Cl)c2)CC1 | ? | . | . | . | 20.6µM* | ?
CCNC(=O)C(C)NC(=O)c1cc(C(C)C)nc2c1cnn2C(C)C (stereo not drawn) | -1.2% | . | . | . | . | .
C#CCOCCOCCOCCNc1nc(N2CCN(C(=O)CCCCCCCCCCNC(=O)[C@H]([C@@H](C)CC)n3cc(CCCCN=C(N)N)nn3)CC2)nc(N2CCN(C(=O)CCCCCCCCCCNC(=O)[C@H](CCCCN)n3cc(C)nn3)CC2)n1 | . | ? | -111.8* | ? | 8.2µM* | 23.1µM*
CCCCc1oc2ccccc2c1C(=O)c1cc(I)c(N(CC)CCOCC)c(I)c1 | . | . | . | . | 4.47µM* | 7.08µM*
CCN(Cc1ccc(C(N)=O)cc1)C1CCCC1 | -28.2% | . | . | . | . | .
CCOC(=O)c1ccccc1NC(=O)CN(c1ccccc1C)S(C)(=O)=O | 0.0% | 1.7% | 12.8 | -3.7% | 16.4µM* | ?
COC/C=C/C1=CC2=CC(=O)C(C)(OC(=O)c3cnc4ccccc4n3)C(=O)C2=CN1Cc1ccc(OC)cc1 (stereo not drawn) | ? | -6.4% | -60.1* | 0.3% | ? | 23.1µM*
CCC(O)(c1ccc(OC)cc1)C(CN1CCOCC1)c1ccccc1 (stereo not drawn) | -4.6% | 4.5% | 2.9 | -2.5% | ? | ?
CCOc1ccc2nc(NC(=O)C3CCCN(S(=O)(=O)c4cccc5nonc45)C3)sc2c1 (stereo not drawn) | 20.1% | -3.3% | -11.3 | ? | 16.4µM* | ?
Nc1nnc(SC2CC(=O)N(c3ccccc3)C2=O)s1 (stereo not drawn) | -21.9% | 2.1% | -88.6* | 2.4% | 3.26µM* | 7.31µM*
CC(=O)N1CCC(Cc2ccc(C(=O)NCc3cn[nH]c3C)cc2)CC1 | 59.9% | . | . | . | . | .
